# Screens from PubChem.
# TrxR1 inh – blocks rat thioredoxin reductase 1. O89049. recombinant rTrxR1, NADPH fluorescence consumption, selenite substrate. Potency, µM (highest dose often 114 µM), without a hit: at the top dose activity change, negative = inhibition, hits mostly inhibitors. actives 1% (n = 390,000). AID 588453; note: % is set by controls: 0 for no effect and ±100 for the full control effect; nearly all actives have a fitted effect of over 65% in size
#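 Rat TrxR1 (90 nM in the dispensed reagent) was pre-reduced with 400 uM NADPH for 5 min at room temperature, then incubated with compound for 15 min. After 400 uM selenite was added, NADPH fluorescence (Ex 340/Em 450 nm) was followed for 8 min.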
# GALK inh – blocks human galactokinase activity; P51570; actives 0.007% (n = 270,000); Purified GALK, Kinase-Glo residual ATP luminescence; Potency, µM (doses to about 57.5 µM), for the others: at the top dose activity change, negative = inhibition, most hits filed as inhibitors; note: % is set by controls: 0 for no effect and ±100 for the full control effect
# Target sequence (P51570 whole entry, looked up): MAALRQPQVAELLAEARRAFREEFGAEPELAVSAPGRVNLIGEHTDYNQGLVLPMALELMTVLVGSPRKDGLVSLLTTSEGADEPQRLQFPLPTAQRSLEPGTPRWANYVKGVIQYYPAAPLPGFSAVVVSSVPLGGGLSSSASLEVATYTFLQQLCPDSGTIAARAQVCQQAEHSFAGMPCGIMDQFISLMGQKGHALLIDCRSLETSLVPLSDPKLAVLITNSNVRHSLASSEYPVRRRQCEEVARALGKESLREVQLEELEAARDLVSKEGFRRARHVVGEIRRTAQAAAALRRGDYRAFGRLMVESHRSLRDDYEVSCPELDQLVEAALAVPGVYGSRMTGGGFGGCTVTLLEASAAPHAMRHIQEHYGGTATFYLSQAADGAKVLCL
#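 The enzyme phosphorylates galactose (100 uM) using ATP (35 uM); inhibition is detected as higher residual ATP, quantified by bioluminescence after 1 h reaction at room temperature, pH 8.0.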
# Nrf2 inh – Nrf2 pathway inhibition | A549 ARE-Fluc reporter, luciferase luminescence, 18-24 h | Potency, µM (doses to about 46 µM), for the others: top-dose activity change, negative = inhibition, hits mostly inhibitors | actives 2.1% (n = 360,000); note: % is set by controls: 0 for no effect and ±100 for the full control effect; nearly all actives have a fitted effect of over 60% in size
#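 Cells were seeded and rested 2 h, then exposed to compounds for 18-24 h. CellTiter-Fluor was read first as a viability measure. BugLite was added 15 min before the final luminescent read of ARE-luciferase activity in A549 cells.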
# A549 tox – A549 cytotoxicity, counter-screen for Nrf2 inhibitors; A549 ARE-Fluc cells, CellTiter-Fluor viability, 18-24 h; Potency, µM (highest dose often 46 µM), without a hit: at the highest dose activity change, negative = cytotoxicity, usual class: inhibitors; actives 0.16% (n = 390,000); AID 504648; note: % is set by controls: 0 for no effect and ±100 for the full control effect
#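 A549 ARE-Fluc cells in 5% FBS OPTI-MEM, 5000 cells/well, rested 2 h then exposed to compounds in concentration-response for 18-24 h at 37 °C. Viability by CellTiter-Fluor fluorescence (Ex 405/Em 525) after 30 min; luciferase luminescence (BugLite, 15 min, RT) read afterwards.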
# TrxR1 substrate – is turned over as a substrate by rat TrxR1. O89049. purified TrxR1 substrate turnover, NADPH consumption readout. Potency, µM (titrated, usually from 114 µM), for the others: at the highest dose activity change, negative = substrate turnover. actives 0.01% (n = 390,000). AID 588456; note: % is set by controls: 0 for no effect and ±100 for the full control effect; nearly all actives have a fitted effect of over 50% in size
#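 Rat TrxR1, dispensed at 90 nM, was prereduced with 400 uM NADPH (final) for 5 min at ~22 deg C, then incubated with compound 15 min before 400 uM selenite. A first-read NADPH fluorescence drop versus no-compound background flagged substrates.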
# Nrf2 activator – activates Nrf2 signaling; AREc32 ARE-luciferase reporter (MCF7-derived line), luminescence, 24 h; Potency, µM (highest dose often 46.1 µM), inactives show top-dose activation, hits mostly activators; actives 0.31% (n = 410,000); note: % of control where 0% means no effect; nearly all actives have a fitted effect of over 65% in size
#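 AREc32_Fluc, 1000 cells/well, OPTI-MEM + 5% FBS, o/n 37 deg C 5% CO2; 23 nL cpd by pin tool, 24 hr; Steady-Glo 30 min RT, luminescence.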
# * marks the source's active call; other numbers are inactive results; u = inconclusive; x = no result given; [ ] = dose if it differs, or a comment. This is a sample that favours compounds with a hit; in the whole collection about 3% have one here. Calls come from the whole dose curve; as a rule, active = well fitted curve in the direction sought with a large enough effect; inconclusive = small, poorly fitted or top-dose-only effect, or another doubt; inactive = no such curve, though single readings can be large; an effect the other way counts as inactive or inconclusive. Potency is the fitted concentration of half-maximal effect.
SMILES,TrxR1 inh,GALK inh,Nrf2 inh,A549 tox,TrxR1 substrate,Nrf2 activator
CC(=O)N1CCN(c2ccc(NCc3ccc(C)cc3)cc2)CC1,u,3%,-14%,-20%,-12%,2%
Cn1c(CN2CCCCC2)nc2cc(NC(=O)c3cccc(Br)c3)ccc21,14%,2%,1.3µM*,-16%,1%,-1%
COc1ccc(CC2(CO)CCN(S(=O)(=O)c3c(C)nn(C)c3Cl)CC2)cc1,5%,7%,2%,-4%,-7%[57.1 µM],1%
CN(N=O)c1ccc(/C=C/c2ccnc3ccccc23)cc1,4%,x,x,x,-2%,x
CCc1cccc(NC(=O)CSC2=NS(=O)(=O)c3ccccc32)c1,3.2µM*,2%,u,6%,3%[57.1 µM],3%
Cc1ccc(CN(C(=O)COc2ccc(Cl)c(C)c2)C2CCS(=O)(=O)C2)o1 (configuration not stated),-24%,x,-9%,3%,1%,4%
O=S(=O)(c1cccc2ccccc12)N1CCN(c2ccc(Cl)c(Cl)c2)CC1,8%,x,u,-1%,8%[11.4 µM],-1%
COc1ccc(CCC(=O)Nc2ccc(OC)c(S(=O)(=O)N3CCCCC3)c2)cc1OC,4%,x,u,-14%,-7%,0%
Cc1ccc(Nc2c([N+](=O)[O-])ccc3nonc23)c(C)c1,24%,2%,0%,-5%,-3%[57.1 µM],2%
CC(Sc1nn(-c2ccc(F)cc2)c(=S)s1)C(=O)c1c(N)n(C)c(=O)n(C)c1=O (configuration not stated),-7%,x,u,-5%,-6%,3%
c1ccc(CN2CCC(Nc3ncnc4sccc34)CC2)cc1,24%[57.1 µM],0%,2%,13%,4%,2%
Cc1noc(/C=C/c2ccco2)c1S(=O)(=O)N1CCC(C(=O)NC(C)c2ccccc2)CC1 (configuration not stated),u,2%,-14%,4%,7%[57.1 µM],11%
CCOC(=O)/C=C/C(=O)Nc1cccc([N+](=O)[O-])c1,4µM*,1%,u,u,-13%,0%[9.22 µM]
Cc1ccc(C2=NN(C(=O)CCl)C(c3ccco3)C2)o1 (configuration not stated),22µM*,13%,8%,5%,3%[57.1 µM],-2%
O=C(O)CCn1cc(/C=C2/NC(=S)N(c3ccccc3)C2=O)c(-c2ccccc2)n1,-5%,x,-3%,-18%,8%[0.457 µM],-1%
COc1ccc(C2C=C(c3ccccc3)Nc3nc(NC(=O)c4ccc(C)cc4)nn32)cc1 (configuration not stated),19%,x,1%,13%,5%,4%
COc1ccccc1N1CCN(S(=O)(=O)c2ccc3[nH]c4c(c3c2)CCCC4)CC1,24%,x,23µM*,-12%,1%,0%
Cc1oc(-c2ccc(C(=O)Nc3ccc(F)cc3)cc2)nc1COc1ccccc1,31%,x,-10%,0%,2%,-1%
COCc1nn2c(=O)cc(N3CCNCC3)nc2s1,x,x,5%,7%,x,x
Cc1ccc(Cn2ncc3c(N4CCN(Cc5ccc(Cl)cc5)CC4)ncnc32)cc1,8%,0%,8.2µM*,-14%,0%,1%
CC1=C(C#N)C(c2ccccc2)C2=C(N1)c1ccccc1C2=O (configuration not stated),-19%,x,23µM*,u,-9%,0%
CCOc1ccc(N2C(=O)c3[nH]nc(-c4ccc(OC)cc4)c3C2c2cccs2)cc1 (configuration not stated),9%,x,23µM*,u,11%[11.4 µM],-1%
Cc1ccc(N2CCN(C(=O)c3cnn(-c4ccc(F)cc4F)c3C3CCN(C(=O)OC(C)(C)C)CC3)CC2)c(C)c1,3%,x,u,u,-14%,0%
CCN(CC(=O)Nc1ccccc1C(F)(F)F)C(=O)c1ccc2[nH]c3c(c2c1)CC(C)CC3 (configuration not stated),11%,x,26µM*,u,-4%,2%
COc1ccc(CC(=O)Nc2nc(C(C)(C)C)cs2)cc1,11%[57.1 µM],-6%,13µM*,u,2%[57.1 µM],2%
SMILES,TrxR1 inh,GALK inh,Nrf2 inh,A549 tox,TrxR1 substrate,Nrf2 activator
Cn1c(/C(C#N)=C(\O)c2ccc(Br)s2)nc2ccccc21,16%,-3%,u,25%,1%,2%
CN(C)c1ccc(/C=C/c2cc[n+]([O-])c3ccccc23)cc1,-12%[0.0914 µM],x,x,x,-3%,x
O=C1CC(c2ccco2)Sc2nc3ccccc3n21 (configuration not stated),13µM*,0%,17%,10%,3%,u
O=C1CCCC2(O)C1C(c1cccc(Br)c1)NC(=O)N2Cc1ccccc1 (configuration not stated),16µM*,1%,-4%,0%,11%,0%
CCC(=O)NC(c1ccc(OC)cc1)c1cc(Cl)c2cccnc2c1O (configuration not stated),0%,-1%,26µM*,-10%,-4%,-1%
CCOc1cccc2cc(-c3nnc(NCc4ccco4)s3)c(=O)oc12,7.9µM*,-1%,14%,13%,12%[57.1 µM],u
CCOC(=O)N1CCN(/[N+]([O-])=N/Oc2ccc(C(F)(F)F)cc2[N+](=O)[O-])CC1,13%,x,x,x,5%,x
Cc1nn(Cc2ccc(C(=O)NC(C)(C)C)o2)c(C)c1Br,u,-2%,18µM*,-16%,-6%,1%
COC(=O)c1sc(NC(=S)NC(=O)c2cccc(Br)c2)nc1C,0%,5%,21%,0%,-7%,16µM*
O=[S+]([O-])(c1ccc2nsnc2c1)N1CCN([S+](=O)([O-])c2c(F)cccc2F)CC1,x,x,0%,-2%,x,x
CCCCCN(C(=O)CCC(=O)OCc1ccc(C(C)(C)C)cc1)c1c(N)n(CCCC)c(=O)[nH]c1=O,9%,3%,13µM*,-12%,-1%,3%
CC(C)CC(=O)/C=C/n1c(=S)oc2ccccc21,6.3µM*,-1%,20%,-5%,-12%,11µM*
Cc1ccccc1-c1nc2scc(CCNS(=O)(=O)c3ccccc3)n2n1,-8%[57.1 µM],x,x,10%,-11%[57.1 µM],4%
O=S(=O)(c1ccsc1)N1CCN(c2nc(-c3cccs3)nc3ccccc23)CC1,x,x,4%,0%,x,x
Clc1ccccc1CSc1nnc(-c2cccnc2)n1Cc1ccco1,25µM*,2%,8%,1%,1%,0%
COc1ccc(-c2cc(C(F)(F)F)nc(SCC(=O)Nc3cc(C)on3)n2)cc1,23%[57.1 µM],1%,4%,3%,29%[57.1 µM],1%
COc1cc(/C=C(\C#N)c2nc3ccccc3s2)cc([N+](=O)[O-])c1O,6%[57.1 µM],-2%,u,21µM*,-2%[57.1 µM],1%
CCC(C)(C)NC(=O)C(c1ccc(OC)cc1)N(C(=O)CCC(=O)Nc1cc(C)on1)c1cccc(F)c1 (configuration not stated),2%[57.1 µM],15%,5.8µM*,u,-5%[57.1 µM],0%
COc1ccc2nc(Nc3sc4c(c3C(N)=O)CCCC4)sc2c1,14µM*,-2%,u,-4%,-8%,25%
